Compound activity: PubChem, Broad Institute
PDI turbidity: inhibitors of human protein disulfide isomerase | P07237 | PDI insulin aggregation turbidity, A650, 90 min | inhibition, % at 10 µM | actives 0.052% (n = 350,000) | AID 588391;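 active means mean inhibition across replicates of 30% or more, whatever share of single replicates reach that level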
Target sequence (P07237 whole entry, looked up): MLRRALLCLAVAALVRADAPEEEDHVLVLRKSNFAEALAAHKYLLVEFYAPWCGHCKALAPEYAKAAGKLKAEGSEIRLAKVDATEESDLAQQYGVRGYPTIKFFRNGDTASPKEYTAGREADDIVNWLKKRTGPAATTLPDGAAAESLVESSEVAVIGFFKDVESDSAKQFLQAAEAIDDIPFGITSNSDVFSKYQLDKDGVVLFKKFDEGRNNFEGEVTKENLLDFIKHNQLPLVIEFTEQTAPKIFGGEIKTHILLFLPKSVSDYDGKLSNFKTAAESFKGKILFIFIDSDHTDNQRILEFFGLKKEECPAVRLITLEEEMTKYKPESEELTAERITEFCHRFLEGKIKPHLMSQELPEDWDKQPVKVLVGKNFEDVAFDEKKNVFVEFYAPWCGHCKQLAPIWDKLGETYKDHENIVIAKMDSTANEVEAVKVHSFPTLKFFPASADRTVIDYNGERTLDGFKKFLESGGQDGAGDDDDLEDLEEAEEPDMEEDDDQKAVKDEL
PGC1a acetyl inh: PGC1a acetylation modulation, inhibitor mode; U2OS PGC1a acetylation, AlphaScreen anti-acetyl-lysine; with virally co-expressed GCN5 acetyltransferase; inhibition, % at 15.6 µM; actives 0.17% (n = 350,000); AID 651687;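 active means every replicate shows inhibition of at least 40%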
CaV13 ICDI inh: Primary screen for inhibitors of IQ motif and Ca2+-dependent inactivation inhibitor domain binding in CACNA1D, Förster resonance energy transfer in living cells, … | HEK cells, CFP/YFP FRET ICDI-IQ, plate reader, 10 min; percent FRET-ratio fall versus neutral wells | inhibition, % at 12.3 µM | actives 0.098% (n = 340,000) | AID 743397;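 active means mean replicate inhibition of at least 30% and at least 1% of replicates passing that level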
ERp5 block: inhibitors of human ERp5; Q15084; ERp5 insulin aggregation, absorbance 650 nm, 90 min; inhibition, % at 9.99 µM; actives 0.05% (n = 350,000); AID 651711;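 active means mean replicate inhibition above about 25%, with every replicate also reaching it, limit read from the data, passing the limit was not always enough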
PglD DTNB: PglD (C. jejuni) enzyme inhibition | purified PglD enzyme, DTNB colorimetric CoA detection | inhibition, % at 12.5 µM | actives 0.098% (n = 360,000) | AID 602405; in the data active means inhibition above about 16%, passing the limit was not always enough
ERAP1 inh: inhibitors of human ERAP1 aminopeptidase. Q9NZ08. recombinant ERAP1, Leu-AMC fluorescence, 60 min. inhibition, % at 10.7 µM. actives 0.15% (n = 340,000). AID 652197;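 active means mean replicate inhibition of at least 30%, or all replicates individually reaching that 30% level; inactive means mean below 30% and not every replicate reaching it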
A number is an active result; - = inactive; . = no result given; + = active, no number; ! = not confirmed by another sample. An excerpt weighted towards active compounds, which were near 0.46% of everything screened.

SMILES | PDI turbidity | PGC1a acetyl inh | CaV13 ICDI inh | ERp5 block | PglD DTNB | ERAP1 inh
CN1c2ccc(C#Cc3cccnc3)cc2[C@@H]2[C@@H](CCN2S(=O)(=O)c2ccccc2F)[C@@H]1CO | . | - | . | - | - | -
C#CCOCCOCCOCCNc1nc(N2CCN(C(=O)[C@H](CCC(=O)O)n3cc(C(N)CC(C)C)nn3)CC2)nc(N2CCN(C(=O)[C@H](Cc3cc4ccccc4[nH]3)n3cc(C(N)CC(C)C)nn3)CC2)n1 (stereo not given in full) | 36 | - | . | . | - | .
CCOc1ccc(CN2C(=O)c3ccccc3C2=O)cc1C(=O)NC1CC(C)(C)NC(C)(C)C1 | - | - | - | - | - | 49
O=C(Cc1ccccn1)NCC[C@H]1CC[C@@H](NC(=O)Nc2ccc(C(F)(F)F)cc2)[C@@H](CO)O1 | . | 102 | . | - | - | -
CCCCCCC1CC(=O)NC(=S)N1 (stereo not given) | - | 63 | - | - | . | -
C[C@H](CO)N1C[C@H](C)[C@@H](CN(C)C(=O)Nc2cccc3ccccc23)Oc2ccc(NC(=O)Nc3ccc4c(c3)OCO4)cc2C1=O | . | - | . | - | - | -
COc1ccccc1-c1cn(CC[C@H]2CC[C@H](NC(=O)C3CC3)[C@@H](CO)O2)nn1 | . | - | . | - | - | -
Cc1cc(-c2nc3ccccc3o2)c2ccccc2n1 | - | . | . | . | - | .
O=C(CCCSc1ccccc1)Nc1nc(-c2ccco2)c(-c2ccco2)s1 | - | . | - | - | - | -
CO[C@@H]1CC[C@@H]2CCOc3c(C#N)cccc3C(=O)N(C)C[C@@H](c3ccccc3)CC(=O)N(C)C[C@H]1O2 | . | - | . | - | - | -
CC(=O)NCCn1c(SCC(=O)NC2CCCCC2)nc2ccccc2c1=O | - | - | - | - | . | -
COc1ccccc1-c1cccc(-c2nc(C(=O)Nc3nccs3)cc3c2[C@@H](CCO)N(C(=O)CC2CC2)C3)c1 | . | . | - | - | . | 45
C[C@H](CO)N1C[C@H](C)[C@@H](CN(C)Cc2ccc3c(c2)OCO3)Oc2ccc(NS(=O)(=O)c3ccc(F)cc3)cc2C1=O | . | - | . | - | - | -
COc1ccc(-c2ccc3c(N)c(C(=O)c4cccc(OC)c4)sc3n2)cc1 | - | - | - | . | - | .
CC(C)(C)c1ccc(-n2nc(C#N)c(Cl)cc2=O)cc1 | - | 82 | - | - | . | -
C[C@H](CO)N1C[C@H](C)[C@H](CN(C)Cc2ccc(F)cc2)Oc2ncc(-c3ccc(F)cc3)cc2C1=O | . | - | . | . | . | .
C#CCOCCOCCOCCNc1nc(N2CCN(C(=O)[C@H](CCCCN)n3cc(CC(C)O)nn3)CC2)nc(N2CCN(C(=O)[C@H](Cc3ccc(O)cc3)n3cc(CCO)nn3)CC2)n1 (stereo not given in full) | - | - | - | - | - | -
COc1ccc(NC(=O)N(C)C[C@H]2Oc3ccc(NS(=O)(=O)c4ccccc4)cc3C(=O)N([C@@H](C)CO)C[C@@H]2C)cc1 | . | - | . | 33 | - | -
COc1ccc2nc3c(cc2c1)c(NC(=O)c1cccs1)nn3CC(C)C | - | - | 56 | . | - | .
C=CC1CN(S(=O)(=O)c2ccc(Br)cc2)C(=O)N1c1ccc(Br)cc1 (stereo not given) | . | - | . | - | - | -
O=C(c1ccccn1)N1CC(=O)N2[C@@H](CO)[C@@H](c3ccc(C#CCc4ccccc4)cc3)[C@@H]2C1 | . | - | . | - | . | -
N#Cc1ccc(-c2ccc(C3[C@@H]4CN(C(=O)Nc5ccc(C(F)(F)F)cc5)C[C@H]3N4)cc2)cc1 (stereo not given in full) | . | - | . | - | . | -
O=C(CCl)Nc1nc(-c2ccco2)c(-c2ccco2)s1 | 62 | . | - | - | . | -
CCC1CCCCN1Cc1c(O)ccc2c(=O)c(-c3ccccc3OC)coc12 (stereo not given) | - | - | - | - | - | -
C[C@@H]1CN([C@H](C)CO)C(=O)c2cccc(NS(=O)(=O)c3cccs3)c2O[C@H]1CN(C)S(=O)(=O)c1cn(C)cn1 | . | - | . | - | - | -
SMILES | PDI turbidity | PGC1a acetyl inh | CaV13 ICDI inh | ERp5 block | PglD DTNB | ERAP1 inh
O=C(CCCn1c(=O)c2sccc2n(Cc2cc(=O)n3ccccc3n2)c1=O)NCc1ccco1 | - | - | + | - | - | .
COc1ccc(S(=O)(=O)Nc2ccc3c(c2)C(=O)N([C@@H](C)CO)C[C@H](C)[C@@H](CN(C)Cc2ccccc2)O3)cc1 | . | - | . | - | - | -
COc1ccc(CNC(=O)C[C@@H]2C=C[C@H](NC(=O)CN(C)C)[C@@H](CO)O2)cc1 | . | - | . | - | - | -
O=C1c2c(O)cc(O)cc2O[C@@]12c1c(cc(O)c3c1O[C@H](c1ccc(O)cc1)[C@@H](O)C3)O[C@@H]2c1ccc(O)cc1 | 41 | - | - | - | - | -
Cc1cccn2c(=O)c3cc(C(N)=S)c(=N)n(CCCOC(C)C)c3nc12 | - | - | 34 | . | - | .
COC(=O)CSc1nnc(CNS(=O)(=O)c2ccc(C)cc2)n1C | - | - | - | . | - | .
CCOc1cccc(CN(CC)CC2CCCN(CCc3cccc(OC)c3)C2)c1O (stereo not given) | - | - | - | - | - | -
CN(C)/C=C/C(=O)c1ccc(C(F)(F)F)cc1F | - | - | - | - | - | -
COc1ccc(CN(C)C[C@H]2Oc3c(NC(=O)NC(C)C)cccc3C(=O)N([C@@H](C)CO)C[C@H]2C)cc1 | . | - | . | - | 16 | -
COC(=O)COc1c(/C=C\c2nc(O)c([N+](=O)[O-])c(=O)[nH]2)cccc1OC | - | 55 | - | - | - | -
O=c1oc2cc(O)ccc2cc1-c1nc2ccccc2o1 | . | . | 38 | - | . | -
CCCN1CCc2c(sc(NC(=O)C3CCN(S(=O)(=O)c4cccs4)CC3)c2C(N)=O)C1 | - | . | 34 | - | - | -
C[C@H]1CN([C@@H](C)CO)C(=O)c2cccc(NC(=O)Nc3ccccc3)c2O[C@H]1CN(C)C | . | - | . | - | 19 | -
O=C1/C(=C/c2ccc(N3CCOCC3)o2)SC(=Nc2ccccc2)N1CCc1c[nH]c2ccccc12 | - | 62 | . | . | - | .
CO[C@@H](CN(C)C(=O)c1ccccc1F)[C@@H](C)CN([C@@H](C)CO)S(=O)(=O)c1ccc(F)cc1 | . | - | . | - | - | -
Cc1ccc2nc3c(cc(C(=O)NCc4ccco4)c(=N)n3C3CCCC3)c(=O)n2c1 | - | - | - | - | - | -
CN(C1=NC(=O)C(CC(=O)Nc2ccc(Br)cc2)S1)c1ccc(O)cc1 (stereo not given) | 61 | . | - | . | - | .
Nc1nc(-c2cc(O)ccc2[N+](=O)[O-])cc(-c2ccccc2)c1[N+](=O)[O-] | - | - | + | - | - | -
CO[C@H]1CN(C)C(=O)c2ccc(NC(=O)NC(C)C)cc2OC[C@@H](C)N(Cc2ccc(-c3ccccn3)cc2)C[C@@H]1C | . | - | . | - | - | -
O=C(CC1CC1)N1CC2(C1)[C@@H](c1ccccc1)[C@@H](CO)N2C(=O)c1cccnc1 | . | - | . | - | . | -
COc1ccc(S(=O)(=O)Nc2ccc3c(c2)C(=O)N([C@H](C)CO)C[C@H](C)[C@@H](CN(C)C(=O)Nc2ccccc2)O3)cc1 | - | - | - | - | - | -
CN(C)CC#Cc1ccc([C@H]2[C@@H](CO)N3CCCCN(C(=O)C4CCCC4)C[C@H]23)cc1 | . | - | . | . | - | .
NC(=O)C[N+]1(CC#CC(O)(c2ccccc2)c2ccccc2)CCCC1 | - | - | - | - | . | 47
O=C(O)c1ccc2c(=O)n(-c3ccccc3)c(=S)[nH]c2c1 | - | - | - | - | - | -
